High-throughput results (PubChem)
The entries come from a sample that favours hits as a whole.
HT1080 IDH1KD tx = toxicity to HT-1080 IDH1 knockdown cells (counter line); 360,000 compounds, 2% hits; AID 686971; HT-1080 IDH1 knockdown viability, ATP luminescence, 48 h; Potency, µM (top dose mostly 46.1 µM), actives largely listed as cytotoxic
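% activity derives from luminescence (CellTiter-Glo), normalised to DMSO and no-cell wells. HT-1080-IDH1KD cells, 750/well, had 48 h compound exposure at 37 °C.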
DT40 TDP1 no CPT = qHTS for Inhibitors of human tyrosyl-DNA phosphodiesterase 1 (TDP1): qHTS in cells in absence of CPT; Potency, µM (series often up to 46.2 µM), actives largely listed as inhibitors; DT40 Tdp1-/- hTDP1 cells, no CPT, ATP luminescence, 48 h; AID 686978, 2013; 420,000 compounds, 15% hits; also: nearly all actives have a fitted effect of over 55% in size
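DT40 Tdp1-/-;hTDP1 cells, no CPT (DMSO vehicle only), 400 cells/well; compounds pin-transferred; ≥48 hr, 37 °C; CellTiter-Glo 30 min RT dark, luminescence read.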
IL1B secr inh = inflammasome signaling inhibition, IL-1 beta readout | activity change, % at 57.5 µM | AID 743279 | 360,000 compounds, 4.7% hits | THP-1 LPS/ATP IL-1B secretion, AlphaLISA, 16 h; stronger effect = lower value; in the data active = activity change below about -50%; inconclusive = mostly about -30% to -49%
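THP-1 cells pretreated 1 hr with compounds (up to 57.5 uM final), then stimulated with LPS (250 ng/mL final) plus ATP (1.25 mM final); secreted IL-1B measured by AlphaLISA after 16 hr, decreased signal indicating inhibition.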
HT1080NT lethal = kills 2HG-producing HT-1080-NT fibrosarcoma cells. HT-1080-NT fibrosarcoma viability, CellTiter-Glo ATP luminescence, 48 h. Potency, µM (highest dose often 46.1 µM), most hits filed as cytotoxic. 360,000 compounds, 1.6% hits;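 also: NT is the 2HG producing partner of a matched IDH1 knockdown line; nearly all actives have a fitted effect of over 55% in size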
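Compounds were tested in concentration-response format on HT-1080-NT cells for 48 hours at 37 degrees C. Cell viability came from CellTiter-Glo luminescence; curves were classified by r2, response magnitude and activity.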
TDP1 cell CPT = DT40-hTDP1 cell growth loss with CPT; 420,000 compounds, 12% hits; Potency, µM (highest dose often 46.2 µM), usual class: inhibitors; chicken DT40 Tdp1-/-;hTDP1 cells + 20 nM CPT, ATP luminescence, 48 h; AID 686979; also: nearly all actives have a fitted effect of over 55% in size
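Cell growth measured by CellTiter-Glo luminescence after a minimum 48 h, 37 C compound exposure with 20 nM CPT in Tdp1-knockout DT40 cells stably expressing hTDP1, seeded 400/well; qHTS titration format.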
12-LOX inh = ALOX12 (human) lipoxygenase inhibition; 580,000 compounds, 1.1% hits; AID 1671190; Potency, µM (doses to about 108 µM), most hits filed as inhibitors; purified 12hLO, xylenol orange hydroperoxide absorbance
Target sequence (P18054 whole entry, looked up): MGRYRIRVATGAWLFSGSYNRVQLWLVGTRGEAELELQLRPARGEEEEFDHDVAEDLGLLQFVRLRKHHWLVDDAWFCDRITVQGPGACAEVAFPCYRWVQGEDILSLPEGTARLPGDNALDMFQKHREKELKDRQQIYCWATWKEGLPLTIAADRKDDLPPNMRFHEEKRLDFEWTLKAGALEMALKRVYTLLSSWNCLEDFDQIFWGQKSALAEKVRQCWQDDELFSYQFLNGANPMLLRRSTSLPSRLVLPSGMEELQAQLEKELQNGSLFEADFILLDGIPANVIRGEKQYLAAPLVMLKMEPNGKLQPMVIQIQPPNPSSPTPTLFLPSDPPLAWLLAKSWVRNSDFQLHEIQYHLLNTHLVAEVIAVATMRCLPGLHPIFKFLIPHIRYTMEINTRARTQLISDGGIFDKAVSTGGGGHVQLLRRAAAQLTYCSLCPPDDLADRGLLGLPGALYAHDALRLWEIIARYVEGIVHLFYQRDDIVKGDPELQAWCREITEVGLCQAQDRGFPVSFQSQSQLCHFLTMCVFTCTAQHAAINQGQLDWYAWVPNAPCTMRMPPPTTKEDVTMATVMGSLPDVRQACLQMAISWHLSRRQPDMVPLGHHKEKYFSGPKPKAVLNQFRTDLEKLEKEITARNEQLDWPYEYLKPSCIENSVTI
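Purified human 12hLO (150 nM final) in 25 mM Hepes, 0.01% Triton X-100, pH 7.0 was preincubated 15 min at room temperature with compound. Then 40 uM arachidonic acid was added, 30 min. Hydroperoxide was read by Fe-XO absorbance ratio 573/405 nm.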
Hits are given with their value; n = inactive; u = inconclusive; x = no result given. Unless noted, calls follow the shape of the dose curve; as a rule, active = well fitted curve in the direction sought with a large enough effect; inconclusive = small, poorly fitted or top-dose-only effect, or another doubt; inactive = no such curve, though single readings can be large; an effect the other way counts as inactive or inconclusive.

SMILES | HT1080 IDH1KD tx | DT40 TDP1 no CPT | IL1B secr inh | HT1080NT lethal | TDP1 cell CPT | 12-LOX inh
O=C1CCCc2ccccc2N1Cc1ccc(Cl)cc1 | n | u | n | n | u | n
O=C(Nc1c(Cl)cc([N+](=O)[O-])cc1Cl)c1cc(Cl)ccc1O | x | 2µM | x | x | 2.5µM | x
CCCc1cc(=O)oc2c(C)c(OCC(=O)c3ccc(N4CCCC4)cc3)ccc12 | n | 18µM | n | n | u | n
COc1ccc2cc(S(=O)(=O)N3CCCCC3)ccc2c1S(=O)(=O)N1CCCCC1 | n | u | n | n | 20.6µM | n
COCCCN=Cc1c(-c2ccccc2)[nH]n(-c2nc3ccccc3s2)c1=O | n | u | u | n | 26µM | n
C[C@@H](C(=O)Nc1ccc2ccccc2c1)[C@@H]1C[C@@]1(C)[C@@H](N)c1ccccc1 | n | u | n | n | u | n
COc1ccccc1CNC(=O)C1(c2ccc(NC(=O)C3CC3)cc2)CCCCC1 | x | x | x | x | x | n
O=c1[nH]c(N/N=C/c2cc3c(cc2[N+](=O)[O-])OCO3)nc2ccccc12 | n | n | n | n | n | n
Cc1c(C(=O)OCC2CCCCC2)[nH]c2c1C(=O)CC(c1ccc(Cl)cc1)C2 (stereo not drawn) | x | n | x | x | n | n
COc1ccc(CN(C)Cc2nc(Cc3cccc(F)c3)no2)c2cccnc12 | n | 2.9µM | n | n | 12µM | n
C[C@H](CO)N1C[C@H](C)[C@@H](CN(C)C)Oc2c(NC(=O)Cc3ccccc3)cccc2C1=O | n | n | n | n | u | n
C(=N\Nc1nc2ccccc2[nH]1)/c1c[nH]c2ccccc12 | u | 16µM | -95 | 16µM | u | u
NS(=O)(=O)c1ccc(NC(=S)N2CCN(Cc3ccc4c(c3)OCO4)CC2)cc1 | n | u | n | n | u | n
CCOC(=O)N/N=C(/C)c1ccc([N+](=O)[O-])o1 | x | x | x | x | x | n
CC(=O)N1CCC[C@H]1C(=O)NCC1Cc2cc(-c3cccc(OC(F)(F)F)c3)ccc2O1 (stereo partly drawn) | x | 16µM | x | x | u | n
C/C(=N/NC(=O)OC(C)(C)C)c1ccccc1Cl | x | x | x | x | x | n
N#CC1=C(N)OC2=C(C(=O)CC(c3ccccc3)C2)C1c1cccc(F)c1 (stereo not drawn) | x | x | x | x | x | 35.5µM
Cc1ccc(S(=O)(=O)NC(C(=O)Oc2ccc3c(C(F)(F)F)cc(=O)oc3c2)c2ccccc2)cc1 (stereo not drawn) | n | n | n | n | n | 50µM
O=C(O)c1ccc(Nc2ncc3c(n2)-c2ccc(Cl)cc2C(c2c(F)cccc2F)=NC3)cc1 | x | x | x | x | x | 15µM
Fc1ccc(-c2nc(CSc3ncn[nH]3)co2)cc1 | x | x | x | x | x | n
Cc1cc2c3c(c1)C1(C(=O)N3C(C)(C)CC2C)C(C#N)=C(N)Oc2cc(O)ccc21 (stereo not drawn) | u | 25µM | n | u | n | u
O=[N+]([O-])c1c(C(Cl)Cl)nn(-c2ccccc2)c1N1CCCC1 | u | u | n | n | 20.6µM | n
O=C(Nc1ccccc1C(=O)N1CCCC1)c1cnc2ccccc2n1 | x | x | x | x | x | n
Cc1cc(NC(=O)C2CCN(C(=O)c3ncn4c3COC(c3ccc(F)cc3)C4)CC2)ccc1Cl (stereo not drawn) | x | x | x | x | x | n
c1ccc(COC2CCCN(Cc3nc(-c4cccs4)no3)C2)nc1 (stereo not drawn) | n | n | n | n | n | n
SMILES | HT1080 IDH1KD tx | DT40 TDP1 no CPT | IL1B secr inh | HT1080NT lethal | TDP1 cell CPT | 12-LOX inh
CCOC(=O)c1ccc(NC(=O)CN2C(=O)NC3(CCOCC3)C2=O)cc1 | x | x | x | x | x | n
CC(=O)c1ccc(OCc2cc(C(=O)N3CC[C@@H]4CCCC[C@H]4C3)no2)cc1 | n | 16µM | -81 | n | u | u
COc1cc(C(O)c2nc(-c3cccc(F)c3)cs2)ccc1F (stereo not drawn) | n | 18µM | n | u | u | n
NS(=O)(=O)c1ccc(Cl)c(C(=O)Nc2ccccc2[N+](=O)[O-])c1 | n | n | -56.3 | n | n | n
Cc1nc(SCC(=O)Nc2ccc(C)c(Cl)c2)cc(-c2ccccc2)n1 | x | u | x | x | 23µM | n
CCc1ccc(C(=O)c2cn(CC(=O)Nc3ccc(Cl)cc3)c3cc4c(cc3c2=O)OCO4)cc1 | x | 16.4µM | x | x | 14.6µM | n
CCC1(C)COC2(OC1)C(=O)Nc1ccccc12 (stereo not drawn) | n | n | -51 | n | n | n
